CYP2C9 inh = blockers of cytochrome P450 2C9 activity – biochemical, luminescence, ADME assay, primary screen; actives 20% (n = 96,000); CYP2C9 Supersomes, luciferin-H conversion; P11712; inhibition, % at 5 µM;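 active = blocking of liver enzyme CYP2C9 beyond about 50% at 5 µM, limit read from the data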
CD11b adhes inh = inhibitors of CD11b/CD18 adhesion to fibrinogen, primary screen, K562 cells, luminescence. Integrin beta-2 (Homo sapiens) + Integrin alpha-M (Homo sapiens), P05107+P11215. ATPlite luminescence; Mn2+ added to activate the integrin. inhibition, % at 10 µM. actives 0.54% (n = 93,000);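 active = primary inhibition of 50% or more at 10 µM, then 40% or more on retest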
CYP2C9 activ = human CYP2C9 activators, primary screen, biochemical, luminescence. Cytochrome P450 2C9 (Homo sapiens), P11712. activation factor at 5 µM. recombinant CYP2C9, luciferin-H conversion; stronger effect = higher value; factor 1 = untreated enzyme, 0 = blocked. actives 1.4% (n = 96,000);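 active = activation factor of 2 or more for CYP2C9 at a 5 µM dose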;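 note: 0 = sulfaphenazole-blocked wells and 1 = vehicle-only wells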
CYP2C19 activ = human CYP2C19 activators, primary screen, biochemical, luminescence; Cytochrome P450 2C19 (Homo sapiens), P33261; recombinant CYP2C19, luciferin-H EGE luminescence; stronger effect = higher value; 0 = fully inhibited enzyme, 1 = untreated enzyme; activation factor at 5 µM; 96,000 tested, under 10 active;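 active = activation factor of at least 2 at 5 µM in the primary screen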;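 note: 0 = wells with 2.5 mM tranylcypromine and 1 = vehicle-only wells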
Target sequence (P33261 whole entry, looked up): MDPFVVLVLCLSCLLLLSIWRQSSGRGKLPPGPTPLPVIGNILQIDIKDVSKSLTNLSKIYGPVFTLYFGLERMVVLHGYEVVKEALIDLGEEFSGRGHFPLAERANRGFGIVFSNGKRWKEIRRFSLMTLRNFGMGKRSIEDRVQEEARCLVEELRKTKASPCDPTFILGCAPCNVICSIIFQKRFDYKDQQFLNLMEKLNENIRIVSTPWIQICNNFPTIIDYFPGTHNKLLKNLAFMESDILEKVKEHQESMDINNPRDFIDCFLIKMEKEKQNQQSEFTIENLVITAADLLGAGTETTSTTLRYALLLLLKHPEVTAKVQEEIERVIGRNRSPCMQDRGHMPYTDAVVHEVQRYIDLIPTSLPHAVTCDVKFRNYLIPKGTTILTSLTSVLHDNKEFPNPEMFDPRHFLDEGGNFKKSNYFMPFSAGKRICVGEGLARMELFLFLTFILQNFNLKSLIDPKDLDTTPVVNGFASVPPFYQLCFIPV
CYP2C19 inhib = blockers of cytochrome P450 2C19 activity – biochemical, luminescence, ADME assay, primary screen; CYP2C19 Supersomes, luciferin-H EGE luminescence, 30 min; inhibition, % at 5 µM; actives 21% (n = 96,000); AID 778, 2007;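 active = CYP2C19 inhibition above a set limit at 5 µM in the primary screen, cut at about 50% in these data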;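 note: plate controls were negative control wells for no effect and 2.5 mM tranylcypromine positive control for full effect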
Mac1 fbg enh = enhancers of CD11b/CD18 adhesion to fibrinogen, primary screen, K562 cells, luminescence. Integrin beta-2 (Homo sapiens) + Integrin alpha-M (Homo sapiens), P05107+P11215. ATPlite luminescence. activation, % at 10 µM. actives 0.07% (n = 93,000). AID 1499, 2009;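 active = 10 µM primary screen giving 50% or more activity, confirmed by 40% or more on retest at that dose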
* marks the source's active call; other numbers are inactive results; · = no result given. Only some compounds are listed: those with a hit (about 28% of all), similar ones and a draw of the others.

SMILES	CYP2C9 inh	CD11b adhes inh	CYP2C9 activ	CYP2C19 activ	CYP2C19 inhib	Mac1 fbg enh
CCC1=NN(C(=O)CCc2ccccc2O)C(O)(C(F)(F)F)C1 (stereo unspecified)	·	-1	·	·	·	-3
Cc1ccc(S(=O)(=O)N(CC(=O)N2CCC(C)CC2)Cc2ccccc2F)cc1	79*	-7	0.2	0.2	84*	-1
Cc1ccc(Cl)cc1N1CCN(C(c2ccc(C#N)cc2)c2nnnn2C2CCCC2)CC1 (stereo unspecified)	56*	-3	0.4	0.7	29	2
CN(C)/C=C1\C(=O)N(c2ccc([N+](=O)[O-])cc2)N=C1c1ccccc1	28	-21	0.7	0.9	13	0
COc1ccc(NC(=O)CSc2nc3c(c(=O)[nH]2)CCC3)cc1OC	28	0	0.7	0.9	14	2
O=C1c2ccccc2C(=O)c2c(NCc3cccnc3)cccc21	79*	·	0.2	0	99*	·
Fc1ccccc1NC(=S)NN(Cc1ccccc1)c1ccccc1	82*	4	0.2	0	95*	-3
CCOC(=O)C1=C(C)OC(N)=C(C#N)C1c1cc(F)ccc1F (stereo unspecified)	47	-12	0.5	0.2	83*	-4
CC(NC(=O)c1cn(C)c2ccc(S(=O)(=O)N3CCCC3)cc2c1=O)c1ccc2c(c1)OCCO2 (stereo unspecified)	26	·	0.7	0.9	9	·
O=C(c1cnn2cccnc12)N1CCN(c2ccccc2)CC1	-26	-28	1.3	0.1	87*	12
O=C(NCCCn1ccnc1)C1c2ccccc2Oc2ccccc21	98*	-3	0	0	100*	-1
CC(=O)C(C)Oc1cc(C)cc2oc(=O)c(C)c(C)c12 (stereo unspecified)	57*	7	0.4	0.7	28	-3
Clc1ccc(-c2nnc3sc(-c4ccc(Br)o4)nn23)c(Cl)c1	21	7	0.8	0.4	58*	-1
COc1ccccc1CC(=O)Nc1ccc(-c2noc(COc3cccc(C)c3C)n2)cc1	63*	3	0.4	0.8	25	-2
CCc1c(C)nc2cc(-c3ccc(OC)c(OC)c3)nn2c1NCC1CC1	44	4	0.6	0.7	28	-3
CSc1ccc(C(=S)N2CCN(CCO)CC2)cc1	-6	-41	1.1	0.6	39	1
COc1ccc(NS(=O)(=O)Cc2ccccc2Cl)cn1	33	-2	0.7	0.4	64*	-6
COCCCNC(=O)c1cn(C)c(=O)c2cc(OC)c(OC)cc12	-1	-3	1	1.1	-10	-7
Cc1ccc(Cl)cc1N1CCN(C(c2cccnc2)c2nnnn2C2CCCCC2)CC1 (stereo unspecified)	93*	1	0.1	0	98*	5
CN(C)C(=O)CN(c1ccc2c(c1)OCO2)S(C)(=O)=O	4	11	1	0.8	18	9
Cc1ccc(NC(=O)c2cc3nc(C)cc(C)n3n2)cc1	5	6	1	1	-4	-2
COc1ccc(CCNC(=O)C2CCC(CNc3c(N4CCCC4)c(=O)c3=O)CC2)cc1OC (stereo unspecified)	-4	-9	1	1	-4	-6
O=C(CSc1nc(C2CC2)nc2ccccc12)N1c2ccccc2Sc2ccccc21	97*	14	0	0.6	44	7
COc1ccc(C)cc1-n1nnnc1SCc1nc2ccccc2s1	78*	8	0.2	0.3	73*	-6
CCOC(=O)c1[nH]c(C(=O)O)c(CCN(CC)CC)c1C	7	-6	0.9	1	-2	-3
SMILES	CYP2C9 inh	CD11b adhes inh	CYP2C9 activ	CYP2C19 activ	CYP2C19 inhib	Mac1 fbg enh
Cn1c(SCC(=O)NCc2ccc3c(c2)OCO3)nnc1C1COc2ccccc2O1 (stereo unspecified)	34	4	0.7	0.7	28	-2
CC1=NOC(=O)/C1=C/c1ccc(-c2ccc(Cl)cc2)o1	68*	94*	0.3	0.2	76*	-6
N#C/C(=C\c1cn[nH]c1-c1ccc(Cl)cc1)C(=O)NCc1ccccc1	88*	11	0.1	0.1	88*	-4
CCOC(=O)Cn1nc(C)n(-c2ccc(C(C)C)cc2)c1=O	19	·	0.8	0.9	11	·
CCCC(c1nnnn1C(C)(C)CC)N1CCN(C2CCCC2)CC1 (stereo unspecified)	35	4	0.6	0.4	60*	-1
CCOc1ccc(-n2cnnn2)cc1S(=O)(=O)NCCc1ccc(OC)c(OC)c1	7	-29	0.9	0.9	10	4
O=C1c2ccccc2NC(c2ccccn2)N1c1ccc(Cl)cc1 (stereo unspecified)	63*	-3	0.4	0.5	48	-5
CCC/C(=N\NC(=O)c1csc(C)c1C)c1cccs1	-19	2	1.2	0.3	67*	-3
O=C(CCCOc1ccc(Cl)cc1)N1CCCCCC1	59*	11	0.4	0	95*	0
COc1ccc(OC)c(NC(=O)CC(NCCC2=CCCCC2)C(=O)O)c1 (stereo unspecified)	34	12	0.7	1	4	-4
N#CCCN1CCN(C(CNS(=O)(=O)c2ccc(Cl)cc2)c2ccccc2)CC1 (stereo unspecified)	12	-4	0.9	0.1	90*	-5
CCOC(=O)n1c(=O)oc2ccccc21	4	-24	1	1	2	-3
CCC1Oc2ccc(C)cc2N(CC(=O)NCCCN2CCN(Cc3ccccc3)CC2)C1=O (stereo unspecified)	8	-20	0.9	0.9	10	8
CCOC(=O)c1cccc(NC(=O)CSc2nc3ccccc3c(=O)n2CCOC)c1	64*	-3	0.4	0.7	27	2
CSCCC(NC(=O)c1ccccc1)C(=O)N/N=C(\C)c1ccccc1 (stereo unspecified)	·	-2	·	·	·	-2
O=C(NCc1ccc2c(c1)OCO2)C1CCN(S(=O)(=O)c2cccs2)CC1	30	52	0.7	0.9	9	1
CC1(C)CC(=O)C2=C(C1)Nc1[nH]n(-c3ccccc3)c(=O)c1C2c1ccc2c(c1)OCO2 (stereo unspecified)	44	-23	0.6	0.5	55*	26
CC(C)C(=O)Nc1nnc(SCC(=O)NCc2ccco2)s1	·	-20	·	·	·	1
Cc1noc(C)c1C(=O)Nc1ccccc1-c1ccccc1	19	-6	0.8	0.8	24	-1
CCN(CC)C(=O)CC(c1ccc(F)cc1)c1ccc(OC)cc1 (stereo unspecified)	·	1	·	·	·	6
